Results on 38 compounds are retold here after the supplement of paper PMC8007513.

This assay concerns Trichoderma virens ATCC 9645. As to the kind of experiment: growth yield (OD600) with compound + IPBC relative to untreated control; higher = less growth inhibition. Conditions: compound concentration: 100 uM, IPBC concentration: 200 ng/ml. A digest of the protocol: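 Trichoderma virens ATCC 9645 spores from 7-day potato dextrose agar plates were suspended in potato dextrose broth at 15,000 spores ml^−1. Aliquots of 100 μl with library compounds at 100 μM final, with or without a co-applied biocide at 200 ng ml^−1, were grown in 96-well plates at 30 °C. OD600 was read at 40 h and 72 h on a BioTek EL800. Growth is expressed relative to the control without either agent, as means of duplicate screens.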

Where a name gives a salt, the structure may show the parent alone. ± gives the standard error. About 130 (10%) of roughly 1,300 compounds showed an effect of 50% or more. Many of the other results were omitted from the sample, so strong results are more common in it than they were.

On to `C[C@]12Cc3c[nH]nc3C[C@@H]1CC[C@@H]1[C@@H]2CC[C@@]2(C)[C@H]1CC[C@]2(C)O` [Stanozolol] + CCCCNC(=O)OCC#CI [3-iodo-2-propynyl butylcarbamate (IPBC)], for which the growth yield reads like this: (40 h) 91.02 ± 0.16%; (72 h) 95.9%.
On the same counts, the results for `CCN1CC(CCN2CCOCC2)C(c2ccccc2)(c2ccccc2)C1=O` (stereo unspecified) [Doxapram hydrochloride] + CCCCNC(=O)OCC#CI [3-iodo-2-propynyl butylcarbamate (IPBC)] are 88.6 ± 1.3% and 91.14 ± 0.32%.
In the case of `CN(C)CCCSC(=N)N` [Dimaprit dihydrochloride] + CCCCNC(=O)OCC#CI [3-iodo-2-propynyl butylcarbamate (IPBC)], the growth yield reads like this: (40 h) 93.9 ± 6.5%; (72 h) 95.8 ± 4.3%.
On the same counts, the results for `Cc1ccc(-c2ncc(Cl)cc2-c2ccc(S(C)(=O)=O)cc2)cn1` [Etoricoxib] + CCCCNC(=O)OCC#CI [3-iodo-2-propynyl butylcarbamate (IPBC)] are 88.79 ± 0.48% and 91.14 ± 0.73%.
On the same counts, the results for `CN[C@H]1CC[C@@H](c2ccc(Cl)c(Cl)c2)c2ccccc21` [Sertraline] + CCCCNC(=O)OCC#CI [3-iodo-2-propynyl butylcarbamate (IPBC)] are 30.8 ± 4.1% and 82.5 ± 2%.
In the case of `CN[C@@H]1C[C@@H](c2ccc(Cl)c(Cl)c2)c2ccccc21` [Indatraline hydrochloride] + CCCCNC(=O)OCC#CI [3-iodo-2-propynyl butylcarbamate (IPBC)], the growth yield is 29.4 ± 4.9% (40 h) and 79.5 ± 1.7% (72 h).
Taken in the same sequence, the figures for `Cc1c(N(C)CS(=O)(=O)O)c(=O)n(-c2ccccc2)n1C` [Dipyrone] + CCCCNC(=O)OCC#CI [3-iodo-2-propynyl butylcarbamate (IPBC)] were 92.4 ± 6.7% and 87.9 ± 5.2%.
Taken in the same sequence, the figures for `COc1ccnc(C[S+]([O-])c2nc3cc(OC(F)F)ccc3[nH]2)c1OC` (stereo unspecified) [Pantoprazole sodium] + CCCCNC(=O)OCC#CI [3-iodo-2-propynyl butylcarbamate (IPBC)] were 73.5 ± 2.4% and 98.9 ± 0.94%.
Taken in the same sequence, the figures for `C#C[C@]1(O)CC[C@H]2[C@@H]3CCc4cc(OC)ccc4[C@H]3CC[C@@]21C` [Ethynylestradiol 3-methyl ether] + CCCCNC(=O)OCC#CI [3-iodo-2-propynyl butylcarbamate (IPBC)] were 87 ± 16% and 88.9 ± 12%.
Regarding `CO[C@@]1(NC(=O)C(C(=O)O)c2ccc(O)cc2)C(=O)N2C(C(=O)O)=C(CSc3nnnn3C)CO[C@@H]21` (stereo partly specified) [Moxalactam disodium salt] + CCCCNC(=O)OCC#CI [3-iodo-2-propynyl butylcarbamate (IPBC)], the growth yield by setting is: (40 h) 97.1 ± 14%; (72 h) 96 ± 7.7%.
With `CCn1cc(C(=O)O)c(=O)c2cc(F)c(N3CCNCC3)nc21` [Enoxacin] + CCCCNC(=O)OCC#CI [3-iodo-2-propynyl butylcarbamate (IPBC)], the growth yield (40 h) is 83.9 ± 1.6% and the growth yield (72 h) came out at 87 ± 1.5%.
On the same counts, the results for `CCCCC(CC)CN1CN(CC(CC)CCCC)CC(C)(N)C1` (stereo unspecified) [Hexetidine] + CCCCNC(=O)OCC#CI [3-iodo-2-propynyl butylcarbamate (IPBC)] are 28.6 ± 8.6% and 91.1 ± 1.8%.
On the same counts, the results for `CCOC1O[C@H]([C@@H](COCc2ccccc2)OCc2ccccc2)[C@H](OCc2ccccc2)[C@H]1O` (stereo partly specified) [Tribenoside] + CCCCNC(=O)OCC#CI [3-iodo-2-propynyl butylcarbamate (IPBC)] are 75.4 ± 2.1% and 88.1 ± 1.1%.
Taken in the same sequence, the figures for `COc1cc([C@@H]2c3cc4c(cc3[C@H](O)[C@H]3COC(=O)[C@H]23)OCO4)cc(OC)c1OC` [Podophyllotoxin] + CCCCNC(=O)OCC#CI [3-iodo-2-propynyl butylcarbamate (IPBC)] were 104 ± 6.3% and 102 ± 4.5%.
For `CC(=C(CCO)SSCC1CCCO1)N(C=O)Cc1cnc(C)nc1N` (stereo in doubt) [Fursultiamine Hydrochloride] + CCCCNC(=O)OCC#CI [3-iodo-2-propynyl butylcarbamate (IPBC)], the growth yield is 104 ± 4.3% (40 h) and 102 ± 3.2% (72 h).
Taken in the same sequence, the figures for `Oc1c(I)cc(Cl)c2cccnc12` [Clioquinol] + CCCCNC(=O)OCC#CI [3-iodo-2-propynyl butylcarbamate (IPBC)] were 11.4% and 5.66 ± 0.21%.
Turning to `Oc1c(Cl)cc(Cl)c2cccnc12` [Chloroxine] + CCCCNC(=O)OCC#CI [3-iodo-2-propynyl butylcarbamate (IPBC)], the growth yield worked out at 1.27 ± 0.95% (40 h) and 1.89 ± 0.21% (72 h).
On the same counts, the results for `CC(C(=O)O)c1ccc2c(c1)Cc1cccnc1O2` (stereo unspecified) [Pranoprofen] + CCCCNC(=O)OCC#CI [3-iodo-2-propynyl butylcarbamate (IPBC)] are 92 ± 8.7% and 90.6 ± 3.8%.
Taken in the same sequence, the figures for `Nc1ncn(C2OC(CO)C(O)C2O)c(=O)n1` (stereo unspecified) [Azacytidine-5] + CCCCNC(=O)OCC#CI [3-iodo-2-propynyl butylcarbamate (IPBC)] were 67.2 ± 3% and 91.9 ± 1.1%.
As to `Cc1cn([C@H]2C=C[C@@H](CO)O2)c(=O)[nH]c1=O` [Stavudine] + CCCCNC(=O)OCC#CI [3-iodo-2-propynyl butylcarbamate (IPBC)], the growth yield is, setting by setting: (40 h) 98.5 ± 15%; (72 h) 97.6 ± 9.5%.
Taken in the same sequence, the figures for `CNS(=O)(=O)Cc1ccc2[nH]cc(CCN(C)C)c2c1` [Sumatriptan succinate] + CCCCNC(=O)OCC#CI [3-iodo-2-propynyl butylcarbamate (IPBC)] were 92 ± 11% and 91.3 ± 7.7%.
As for `CCCCS(=O)(=O)N[C@@H](Cc1ccc(OCCCCC2CCNCC2)cc1)C(=O)O` [Tirofiban hydrochloride] + CCCCNC(=O)OCC#CI [3-iodo-2-propynyl butylcarbamate (IPBC)], the growth yield is, setting by setting: (40 h) 85.5 ± 1.9%; (72 h) 91.3 ± 0.94%.
As for `CC(=O)OC1CN2CCC1CC2` (stereo unspecified) [Aceclidine Hydrochloride] + CCCCNC(=O)OCC#CI [3-iodo-2-propynyl butylcarbamate (IPBC)], the growth yield (40 h) was found to be 80.85 ± 0.79% and the growth yield (72 h) is 86.84 ± 0.21%.
Taken in the same sequence, the figures for `CC(C)(CO)C(O)C(=O)NCCCO` (stereo unspecified) [Panthenol (D)] + CCCCNC(=O)OCC#CI [3-iodo-2-propynyl butylcarbamate (IPBC)] were 87.2 ± 0.48% and 90.09 ± 0.52%.
Taken in the same sequence, the figures for `CC(C)(C)NC[C@H](O)c1ccc(O)c(CO)c1` [Levalbuterol hydrochloride] + CCCCNC(=O)OCC#CI [3-iodo-2-propynyl butylcarbamate (IPBC)] were 86.2 ± 2.4% and 90.3 ± 2.6%.
For `OCc1cc(C(O)CNCCCCCCOCCCCc2ccccc2)ccc1O` (stereo unspecified) [Salmeterol] + CCCCNC(=O)OCC#CI [3-iodo-2-propynyl butylcarbamate (IPBC)], the growth yield reads like this: (40 h) 34.9 ± 1.6%; (72 h) 75.1 ± 3.4%.
Take `CC(C)(C)NCC(O)c1ccc(O)c(CO)c1` (stereo unspecified) [Salbutamol] + CCCCNC(=O)OCC#CI [3-iodo-2-propynyl butylcarbamate (IPBC)]: the growth yield reads like this: (40 h) 85.93 ± 0.16%; (72 h) 93 ± 0.94%.
Taken in the same sequence, the figures for `C1N2CN3CN1CN(C2)C3` [Methenamine] + CCCCNC(=O)OCC#CI [3-iodo-2-propynyl butylcarbamate (IPBC)] were 89 ± 1.3% and 93.13 ± 0.84%.
Taken in the same sequence, the figures for `Nc1ccc(/N=N/c2ccccc2)c(N)n1` [Phenazopyridine hydrochloride] + CCCCNC(=O)OCC#CI [3-iodo-2-propynyl butylcarbamate (IPBC)] were 7.15 ± 0.48% and 13.5 ± 1.8%.
For `Nc1c2ccccc2nc2ccccc12` [Aminacrine] + CCCCNC(=O)OCC#CI [3-iodo-2-propynyl butylcarbamate (IPBC)], the growth yield by setting is: (40 h) 85.5 ± 5.4%; (72 h) 96.3 ± 3.4%.
Taken in the same sequence, the figures for `Cc1cccc(C)c1NC1=NCCCS1` [Xylazine] + CCCCNC(=O)OCC#CI [3-iodo-2-propynyl butylcarbamate (IPBC)] were 84.3 ± 4.3% and 88.8 ± 2.8%.
`CN(C)CCN(Cc1ccccc1)c1ccccn1` [Tripelennamine hydrochloride] + CCCCNC(=O)OCC#CI [3-iodo-2-propynyl butylcarbamate (IPBC)]: the growth yield runs as follows: (40 h) 95 ± 3.5%; (72 h) 95.2 ± 1.9%.
Taken in the same sequence, the figures for `CC(C)(C)NC(=O)[C@H]1CC[C@H]2[C@@H]3CC[C@H]4NC(=O)C=C[C@]4(C)[C@H]3CC[C@]12C` [Finasteride] + CCCCNC(=O)OCC#CI [3-iodo-2-propynyl butylcarbamate (IPBC)] were 84.2 ± 7.9% and 87.5 ± 6.7%.
Consider `Cc1c(O)c(=O)n(-c2ccccc2)n1C` [Antipyrine, 4-hydroxy] + CCCCNC(=O)OCC#CI [3-iodo-2-propynyl butylcarbamate (IPBC)], for which the growth yield (40 h) is 91.5 ± 2.2% and the growth yield (72 h) worked out at 92.2 ± 1.4%.
Taken in the same sequence, the figures for `CO/N=C(\C(=O)N[C@@H]1C(=O)N2C(C(=O)O)=C(COC(N)=O)CS[C@H]12)c1ccco1` [Cefuroxime sodium salt] + CCCCNC(=O)OCC#CI [3-iodo-2-propynyl butylcarbamate (IPBC)] were 92.13 ± 0.64% and 92.2 ± 2%.
On the same counts, the results for `CC[C@H]1OC(=O)[C@H](C)[C@@H](O[C@H]2C[C@@](C)(OC)[C@@H](O)[C@H](C)O2)[C@H](C)[C@@H](O[C@@H]2O[C@H](C)C[C@H](N(C)C)[C@H]2O)[C@](C)(OC)C[C@@H](C)C(=O)[C@H](C)[C@@H](O)[C@]1(C)O` [Clarithromycin] + CCCCNC(=O)OCC#CI [3-iodo-2-propynyl butylcarbamate (IPBC)] are 91.65 ± 0.79% and 92.1%.
Taken in the same sequence, the figures for `CC[C@H]1OC(=O)[C@H](C)[C@@H](O[C@H]2C[C@@](C)(OC)[C@@H](O)[C@H](C)O2)[C@H](C)[C@@H](O[C@@H]2O[C@H](C)C[C@H](N(C)C)[C@H]2O)[C@](C)(O)C[C@@H](C)C(=O)[C@H](C)[C@@H](O)[C@]1(C)O` [Erythromycin] + CCCCNC(=O)OCC#CI [3-iodo-2-propynyl butylcarbamate (IPBC)] were 45.3 ± 0.79% and 50.8 ± 0.84%.
For `CC[C@H]1OC(=O)[C@H](C)[C@@H](O[C@H]2C[C@@](C)(OC)[C@@H](O)[C@H](C)O2)[C@H](C)[C@@H](O[C@@H]2O[C@H](C)C[C@H](N(C)C)[C@H]2O)[C@](C)(O)C[C@@H](C)CN(C)[C@H](C)[C@@H](O)[C@]1(C)O` [Azithromycin] + CCCCNC(=O)OCC#CI [3-iodo-2-propynyl butylcarbamate (IPBC)], the growth yield by setting is: (40 h) 108.7 ± 0.95%; (72 h) 106 ± 0.32%.
